High-throughput results: PubChem BioAssay, The Scripps Research Institute Molecular Screening Center
PME-1 inh: PME-1 (human) inhibition. inhibition, % at 5.9 µM. AID 2130. actives 0.53% (n = 320,000). recombinant PME-1, FP-Rh probe fluorescence polarization;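 active = inhibition above the campaign mean of all compounds plus 3 SD, cut at about 26% in these data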;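 also: competitive labeling of PME-1 active site by serine hydrolase directed probe; 0% = PME-1 with DMSO and 100% = wells lacking PME-1 enzyme; inhibitors block probe labeling so polarization falls and inhibition rises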
Target sequence (Q9Y570 whole entry, looked up): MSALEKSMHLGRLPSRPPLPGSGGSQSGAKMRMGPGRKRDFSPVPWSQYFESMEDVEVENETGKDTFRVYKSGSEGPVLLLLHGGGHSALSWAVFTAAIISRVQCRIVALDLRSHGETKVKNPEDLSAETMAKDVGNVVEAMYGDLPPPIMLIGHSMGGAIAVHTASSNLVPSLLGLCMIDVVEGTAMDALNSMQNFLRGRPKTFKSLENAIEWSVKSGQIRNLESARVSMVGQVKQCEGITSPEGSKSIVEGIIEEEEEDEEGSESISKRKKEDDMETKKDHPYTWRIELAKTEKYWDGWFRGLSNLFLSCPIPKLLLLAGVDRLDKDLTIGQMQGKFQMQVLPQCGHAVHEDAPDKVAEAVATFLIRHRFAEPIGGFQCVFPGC
Fam108B inh: blocks mouse Fam108B hydrolase in RBBP9 counter-screen; actives 0.33% (n = 300,000); inhibition, % at 9.51 µM; recombinant Fam108B, FP-Rh probe fluorescence polarization;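 active = inhibition above the screen mean inhibition plus 3 SD, computed separately per campaign, cut at about 18% in these data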;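 also: inhibitors lower polarization as less probe binds the enzyme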
pPAFAH FP inh: pPAFAH (human) enzyme inhibition. Q13093. recombinant pPAFAH, FP-rhodamine probe fluorescence polarization. inhibition, % at 3.39 µM. actives 1.5% (n = 330,000). AID 463082;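 active = inhibition above the mean inhibition across the screen plus 3 SD, cut at about 25% in these data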;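 also: inhibitors block binding of the rhodamine activity-based probe so polarization drops; 0% = enzyme with DMSO and 100% = wells lacking pPAFAH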
PAFAH1B2 inh: PAFAH1B2 (human) inhibition. recombinant PAFAH1B2, FP-rhodamine activity probe, fluorescence polarization. inhibition, % at 3.39 µM. actives 1.2% (n = 340,000);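 active = inhibition above the mean of all tested compounds plus 3 SD, cut at about 24% in these data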;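 also: 0% = enzyme with DMSO and 100% = wells lacking PAFAH1B2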
PAFAH2 inh: PAFAH2 (human) inhibition | inhibition, % at 3.39 µM | actives 0.99% (n = 340,000) | AID 492956 | recombinant PAFAH2, FP-rhodamine activity probe, fluorescence polarization | Q99487;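 active = inhibition above the mean over all tested compounds plus 3 SD, cut at about 30% in these data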;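 also: inhibitors block probe labeling of enzyme so polarization drops; 0% = enzyme with DMSO and 100% = wells lacking PAFAH2 protein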
PAFAH1B3 FP inh: PAFAH1B3 (human) inhibition. inhibition, % at 3.39 µM. recombinant PAFAH1B3, FP-rhodamine probe, fluorescence polarization. actives 0.28% (n = 340,000);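 active = inhibition above the screen-wide average of all tested compounds plus 3 SD, cut at about 25% in these data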;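 also: 0% = enzyme with DMSO only and 100% = wells lacking PAFAH1B3 protein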
Fam108b inh conf: confirmation of mouse Fam108b serine hydrolase inhibitors | shares compounds with Fam108B inh | actives 44% (n = 930) | AID 1978 | recombinant Fam108b, FP-Rh probe fluorescence polarization | inhibition, % at 9.51 µM;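 active = inhibition above a limit from the primary screen, the mean over all compounds plus 3 SD, cut at about 19% in these data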;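 also: 0% = median of active Fam108b wells and 100% = catalytically dead S170A mutant; inhibitors free the probe so polarization falls as inhibition rises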
Fam108b inh: mouse ABHD17B inhibition; shares compounds with Fam108B inh; recombinant Fam108b, gel-based ABPP, fluorophosphonate probe; inhibition, % at 20 µM; actives 44% (n = 260); AID 588649; in the data active = inhibition above about 40%
pPAFAH FP conf: confirmation of human plasma PAF acetylhydrolase (pPAFAH) inhibitors; recombinant pPAFAH, FP-Rh probe fluorescence polarization; inhibition, % at 3.39 µM; AID 463230; shares compounds with pPAFAH FP inh; actives 72% (n = 2,300);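 active = mean inhibition of the triplicate above the hit cutoff set for the earlier primary screen, cut at about 25% in these data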;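 also: 0% = enzyme with DMSO and 100% = wells lacking pPAFAH enzyme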
An asterisk follows results filed as active; x = no result given; + = active, no number. Hits are enriched below; roughly 2.9% of the tested compounds scored in any of these assays.

SMILES | PME-1 inh | Fam108B inh | pPAFAH FP inh | PAFAH1B2 inh | PAFAH2 inh | PAFAH1B3 FP inh | Fam108b inh conf | pPAFAH FP conf | others
O=C(CCCN1C(=O)/C(=C\c2ccco2)SC1=S)Nc1ccc(O)cc1C(=O)O | -43 | 20* | 68* | 19 | 39* | 3 | 12 | 11
O=C(COC(=O)c1cccnc1Cl)Nc1cccc(S(=O)(=O)N2CCOCC2)c1 | x | x | -1 | 3 | 29 | -3 | x | x
COc1ccccc1Oc1c(C)oc2c(CN3CCN(CCO)CC3)c(O)ccc2c1=O | 41* | 47* | 41* | x | x | x | -7 | 4
O=S(=O)(O)c1cccc2c(N=Nc3ccc(O)c4ncccc34)cccc12 | 24 | 50* | 92* | 41* | 66* | 64* | 45* | 91* | Fam108b inh=0
O=C(COC(=O)c1cnccn1)NCc1ccc(Cl)cc1 | 1 | 2 | 3 | 4 | 2 | 4 | x | x
O=C(O)c1ccc2c(c1)C(=O)/C(=C\c1ccco1)C2=O | -33 | 18* | 54* | 12 | 17 | 35* | 13 | 18
Cc1c(Br)c(O)c(Br)c2sc(=O)oc12 | 18 | 29* | 84* | 7 | -1 | 14 | 1 | 24
COc1cc(N=Nc2cccc(S(N)(=O)=O)c2)c2ccccc2c1N | 30* | 34* | 50* | 12 | 20 | 18 | 14 | 32*
O=C(Nc1cccc(C(F)(F)F)c1)c1ccc2nc(-c3ccco3)c(-c3ccco3)nc2c1 | 30* | 52* | 70* | 15 | 31* | 29* | 6 | 77*
CCc1ccc(OC2=NS(=O)(=O)c3ccccc32)cc1 | x | x | x | 3 | 0 | 8 | x | x
COc1ccc(NN=C(C=NO)C(=O)c2ccc(OC)cc2)cc1 | x | x | x | x | x | x | x | x | Fam108b inh=0
O=S(=O)(c1ccc2nc(-c3ccco3)c(-c3ccco3)nc2c1)N1CCOCC1 | 12 | 19* | 43* | 11 | 21 | 12 | 12 | 13
O=[N+]([O-])c1ccc(NN=Cc2ccc3c(c2)OCO3)nc1 | x | x | x | -1 | 4 | 3 | x | x
COc1cc(OC)c(OC)cc1/C=C1\Oc2cc(OS(C)(=O)=O)ccc2C1=O | -5 | -1 | 7 | 0 | -2 | 0 | x | x
CC1CCCC(C)N1C(=O)CN1C(=O)NC2(CCOc3ccccc32)C1=O (stereo not given) | x | x | x | 2 | -4 | 2 | x | x
O=[N+]([O-])c1ccc(O)c(C=NNC(=S)Nc2ccc(Cl)cc2Cl)c1 | x | x | x | x | x | x | x | x | Fam108b inh=0
O=C(CSc1c(F)c(F)cc(F)c1F)Nc1ccc(C2SCCS2)cc1 | 145* | 137* | 90* | -3 | 7 | 8 | 150* | 4 | Fam108b inh=0
O=S(=O)(c1cc(O)ccc1O)c1cccc2c(S(=O)(=O)c3cc(O)ccc3O)cccc12 | 14 | 36* | 41* | 23 | 15 | 22 | 32* | 29* | Fam108b inh=55*
O=C(COC(=O)/C=C/c1cccc(Br)c1)NCCC1=CCCCC1 | -5 | 0 | 3 | -4 | 7 | -2 | x | x
COc1ccc(CCC(C)Nc2cccc(F)c2)cc1 (stereo not given) | 1 | -1 | 7 | 5 | 3 | 5 | x | x
CC1(C)CC(=O)C2=C(C1)N(CCN1CCOCC1)C1=C(C(=O)CC(C)(C)C1)C2c1ccc(Cl)cc1 | 5 | -6 | 7 | 3 | 1 | 6 | x | x
Cc1ccc(S(=O)(=O)NCCC(=O)Nc2nnc(C3CC3)s2)cc1C | 4 | 1 | 2 | 6 | -7 | 4 | x | x
